KCNQ2 pot: potentiators of rat KCNQ2 potassium channel; AID 2239; hit rate 0.54% among 310,000; CHO-K1 KCNQ2, FluxOR thallium flux fluorescence; stronger effect = higher value; O88943; B-score at 10 µM;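 active = fluorescence ratio B-score at least 3 SD of library B-scores, with initial fluorescence B-score within 3 of them, cut at about 5.3 in these data; same plate scores as AID 2156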;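 note: B-score of peak minus minimum over baseline fluorescence ratio after K+ and Tl+ stimulus; positive B-score means potentiation of KCNQ2 with more thallium influx and brighter signal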
KCNQ2 inh: blocks the rat KCNQ2 potassium channel | O88943 | CHO-K1 KCNQ2, FluxOR thallium flux, 20 min; stronger effect = lower value | B-score at 10 µM | hit rate 1.1% among 310,000;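 active = fluorescence ratio B-score at most minus 3 library SDs, with starting brightness B-score within 2 library SDs, cut at about -5.5 in these data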
KCNQ2 block conf: confirmation of rat KCNQ2 potassium channel inhibitors; shares compounds with KCNQ2 inh; activity change, negative = inhibition, % at 10 µM; AID 493025; KCNQ2-expressing cells, thallium flux, inhibition; stronger effect = lower value; hit rate 57% among 1,000;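 note: 0% = vehicle wells and values are ratio percent relative to vehicle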
KCNQ1 spec: KCNQ2 inhibitor that also affects human KCNQ1 channel; hit rate 15% among 1,000; activity change, negative = inhibition, % at 10 µM; shares compounds with KCNQ2 inh; AID 493026; KCNQ1-expressing cells, FluxOR thallium flux fluorescence; stronger effect = lower value;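 active = activity change at least 3 SD of negative controls below their mean in both duplicate wells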;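 note: CHO cells stably transfected with KCNQ1 and depolarized by potassium stimulus; peak minus minimum fluorescence over baseline after thallium addition; 0% = vehicle negative control and -100% = blank without thallium stimulus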
CHO parental ctr: counter-screen for KCNQ2 inhibitors: effect in parental CHO cells; shares compounds with KCNQ2 inh; thallium flux counter-screen; stronger effect = lower value; activity change, % at 10 µM; hit rate 14% among 1,000;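 note: 0% = vehicle negative controls with stimulus buffer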
KCNQ2 patch conf: rat KCNQ2 inhibition confirmed by electrophysiology; shares compounds with KCNQ2 inh; KCNQ2-expressing cells, automated patch clamp current; calls only at 10 µM; hit rate 49% among 550; AID 588531
Kir21 confirm: confirmation of mouse Kir2.1 potassium channel inhibitors. shares compounds with KCNQ2 pot. Kir2.1-expressing cells, FluxOR thallium flux fluorescence; stronger effect = lower value. hit rate 41% among 2,300. AID 2032. Tl flux remaining, % of negative control (stronger effect = lower value), % at 10 µM;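 active = Primary-screen hit whose thallium flux fell at least 3 control SD below untreated wells in both duplicates, with normal baseline fluorescence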;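 note: 0% = blank wells without stimulus and 100% = stimulated no-compound controls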
Target sequence (P35561 whole entry, looked up): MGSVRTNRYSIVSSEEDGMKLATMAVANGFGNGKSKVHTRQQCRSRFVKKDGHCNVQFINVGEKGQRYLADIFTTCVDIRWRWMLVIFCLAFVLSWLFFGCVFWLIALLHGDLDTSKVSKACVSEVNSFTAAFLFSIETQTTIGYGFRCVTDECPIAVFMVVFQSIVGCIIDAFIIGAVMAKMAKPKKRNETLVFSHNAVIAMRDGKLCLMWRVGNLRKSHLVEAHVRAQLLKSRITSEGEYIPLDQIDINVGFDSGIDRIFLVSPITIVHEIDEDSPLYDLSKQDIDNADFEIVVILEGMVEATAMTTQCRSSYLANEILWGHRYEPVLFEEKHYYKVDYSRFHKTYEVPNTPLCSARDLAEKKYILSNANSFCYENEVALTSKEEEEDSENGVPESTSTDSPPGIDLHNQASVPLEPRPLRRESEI
HEK293 Tl flux: alters thallium flux in parental HEK293 cells, Kir2.1 counter-screen; shares compounds with KCNQ2 pot; FluxOR thallium flux fluorescence; 0% = unstimulated blank wells; FluxOR signal as % of negative control (100 = no effect), % at 10 µM; hit rate 19% among 2,300; AID 2105;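 active = dye signal at least 3 control SD above or below untreated wells in both duplicates, raw fluorescence within 3, either direction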;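 note: percent is based on the flux ratio of peak minus minimum fluorescence over baseline F0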
The depositor's hits bear a star; i = inactive; / = no result given; + = active, no number. Hits are enriched below; roughly 1.6% of the tested compounds scored in any of these assays. Unless noted, the rule behind the calls is not given here.

SMILES	KCNQ2 pot	KCNQ2 inh	KCNQ2 block conf	KCNQ1 spec	CHO parental ctr	Kir21 confirm	HEK293 Tl flux	others
CCCNC(=O)C1(O)c2cc(Br)ccc2NC(=O)N1c1ccc(Cl)cc1 (stereo not given)	/	i	/	/	/	/	/
COC(=O)c1ccc2c(c1)C(C)(C)C(/C=C/c1ccc(OC)c(OC)c1OC)=[N+]2C	-16	-16*	-70%*	-66%*	-60%*	31%*	i	KCNQ2 patch conf=i
CCOc1cc(S(=O)(=O)NCc2cccnc2)c(C)cc1C	/	i	/	/	/	/	/
O=C(CCC1CCCN(C(=O)c2cc3ccccc3o2)C1)NCc1ccc(F)c(F)c1 (stereo not given)	/	i	/	/	/	/	/
CCn1ccnc1CN(C)Cc1cn(-c2ccc(C)cc2)nc1-c1ccc(F)cc1	/	i	/	/	/	/	/
CC(C)Cn1cnc2c(c(-c3ccccc3)c(-c3ccccc3)n2Cc2ccco2)c1=N	-10	-10*	i	i	i	i	134%*
OCCNCc1ccc(-c2ccccc2)cc1	1	i	/	/	/	/	/
CC(C)=CCc1c(O)ccc2c1OC(c1ccc(O)c(O)c1)CC2=O (stereo not given)	-8.7	-8.7*	i	i	i	54%*	i
CCOC(=O)c1c(NC(=O)Cn2cnc([N+](=O)[O-])n2)sc(C)c1C	/	i	/	/	/	/	/
C=CCOc1c(Br)cc(/C=N/O)cc1OCC	/	i	/	/	/	/	/
CC(=O)N1CCN(C2=Nc3cccc4cccc2c34)CC1	/	i	/	/	/	/	/
CNC[C@H](Cc1ccccc1)NC[C@@H](Cc1cccc2ccccc12)NCCc1ccc(C)cc1	-8.4	-8.4*	i	i	i	14%*	i
NC(N)=N/N=C/c1ccc(OCc2ccc(Cl)cc2)cc1	-9.6	-9.6*	-37%*	i	i	i	76%*	KCNQ2 patch conf=+
Cc1ccccc1CN1CCCC(C(=O)Nc2ccccc2Oc2cccnc2)C1 (stereo not given)	/	i	/	/	/	/	/
CCOc1c(Cl)cc(CNCC(C)C)cc1OC	0.97	i	/	/	/	/	/
CC(Oc1ccccc1)c1ccnn1S(=O)(=O)c1ccccc1 (stereo not given)	/	i	/	/	/	52%*	i
CN1c2ccccc2C(C)(C)[C@]12C=Cc1cc(O)ccc1O2	-9.5	-9.5*	-34%*	i	i	i	i	KCNQ2 patch conf=i
Cc1ccc(Nc2cc(C)nn2-c2nc(C)cc(C)n2)cc1	2	i	/	/	/	/	/
O=C(CCNC(=O)C1CCN(S(=O)(=O)c2ccc(F)cc2)CC1)NC1CC1	/	i	/	/	/	/	/
Cc1ccccc1C(=O)N1CCC(C(=O)Nc2ccc(S(=O)(=O)N3CCCCC3)cc2)CC1	/	i	/	/	/	/	/
CC1CCN(CCCOc2ccc(Br)cc2Cl)CC1	/	i	/	/	/	38%*	i
COc1ccc(-c2n(CC(=O)OC3CC(C)CCC3C(C)C)c3ccccc3[n+]2C)cc1 (stereo not given)	-11	-11*	-34%*	i	i	i	i	KCNQ2 patch conf=+
CCOc1ccc(NC(=O)c2ccco2)cc1	1.8	i	/	/	/	/	/
O=C(O)CCSCCCN1C(=O)c2cccc3cccc(c23)C1=O	1.5	i	/	/	/	/	/
Cc1cc(=O)c2cc(Br)ccc2[nH]1	/	i	/	/	/	/	/
Cc1ccc2c(c1)cc(CN(Cc1cccnc1)C(=O)NCc1ccccc1)c1nnnn12	1.8	i	/	/	/	/	/
COCCCNC(=O)C1=CCN(S(=O)(=O)c2ccc(OC)cc2)CC1	/	i	/	/	/	/	/
CC(C)[C@H](NC(=O)c1ccco1)C(=O)N(C)Cc1ccc(C(F)(F)F)cc1	/	i	/	/	/	/	/
CCCCCCCNC(=O)C1(CC2CC(c3cccc(Br)c3)=NO2)CCNCC1 (stereo not given)	-8.6	-8.6*	-42%*	-43%*	-45%*	37%*	i	KCNQ2 patch conf=+
